Compound activity from PubChem BioAssay.
Shown are actives, neighbours in structure and some others; about 5.4% of the full set was active somewhere.
JMJD2C inh = inhibitors of GASC-1 histone demethylase, primary screen, biochemical, fluorescence, DELFIA europium; Lysine-specific demethylase 4C (Homo sapiens), Q9H3R0; GST-JMJD2C(1-420) H3K9me3 demethylation; inhibition, % at 2.35 µM; actives 0.069% (n = 330,000); AID 2099, 2009;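 active = more than half of a compound's replicate wells show inhibition beyond 50%, single wells judged on their own value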;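 note: signal counts dimethyl H3K9 product captured on neutravidin plate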
Target sequence (Q9H3R0 1-420 limits assumed): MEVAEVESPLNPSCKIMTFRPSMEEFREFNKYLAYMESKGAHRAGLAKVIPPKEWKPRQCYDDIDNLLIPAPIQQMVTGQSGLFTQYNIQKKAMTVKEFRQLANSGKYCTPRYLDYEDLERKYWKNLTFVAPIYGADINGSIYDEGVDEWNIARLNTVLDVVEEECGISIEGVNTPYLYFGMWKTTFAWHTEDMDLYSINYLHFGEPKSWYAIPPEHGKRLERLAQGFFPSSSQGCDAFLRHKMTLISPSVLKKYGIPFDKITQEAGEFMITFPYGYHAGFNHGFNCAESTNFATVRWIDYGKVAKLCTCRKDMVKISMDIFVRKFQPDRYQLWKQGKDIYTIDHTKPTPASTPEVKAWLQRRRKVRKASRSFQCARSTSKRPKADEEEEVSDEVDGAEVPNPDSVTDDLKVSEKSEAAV
MIN6 prolif = inducers of MIN6 beta-cell proliferation, primary screen, ATP luminescence, uHTS | MIN6 cells proliferation, ATPlite luminescence, 48 h; cells starved in 0.2% serum; 100% = growth in 10% serum | proliferation, % at 10 µM | actives 0.29% (n = 330,000) | AID 2380, 2010;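 active = compounds whose signal lies at least 3.5 SD above the mean of all wells on their plate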
ALR H2O2 inh = inhibitors of human ALR sulfhydryl oxidase, primary screen, biochemical, H2O2 detection, HRP-luminol luminescence, single point | FAD-linked sulfhydryl oxidase ALR (Homo sapiens), P55789 | purified ALR, DTT oxidation | inhibition, % (no concentration beside the values) | actives 3.8% (n = 290,000) | AID 485317, 2010;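 active = mean replicate inhibition above about 79%, with every replicate also reaching it, limit read from the data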
SMARCA2 act = SMARCA2 (BRM) function activators, primary screen, cell-based, luminescence, high throughput; MG213 cells, MMTV-luciferase reporter, dexamethasone, overnight; activation, % at 9.1 µM; actives 1% (n = 370,000); AID 652017, 2013; in the data active = activation above about 7.8%
Granule exo inh = LAMP-1 surface exposure blockers, TALL-104 cells – cell-based, flow cytometry, MLPCN library, primary screen | TALL-104 LAMP-1 surface exposure; cells stimulated with thapsigargin and PMA | inhibition, % at 10 µM | actives 0.66% (n = 360,000);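 active = inhibition above about 55%, limit read from the data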
PfM18AAP inh = PfM18AAP inhibitors, malaria aminopeptidase, primary screen, biochemical, QFRET, recombinant enzyme; H-Glu-NHMec fluorogenic cleavage; inhibition, % at 7.35 µM; actives 1.2% (n = 290,000);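 active = inhibition above the campaign mean inhibition over all tested compounds plus 3 SD, cut at about 28% in these data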
Hits are given with their value; - = inactive; . = not tested or not shown.

SMILES	JMJD2C inh	MIN6 prolif	ALR H2O2 inh	SMARCA2 act	Granule exo inh	PfM18AAP inh
Cc1c(C(=O)Nc2ccc(S(=O)(=O)Nc3ncccn3)cc2)oc2ccc(Cl)cc12	-	-	-	-	-	-
Cc1ccc(NCCC(=O)c2cccs2)cc1C	-	-	99	-	-	-
CSC(=NC#N)N1CCN(c2c(C)cccc2C)CC1	-	-	-	-	-	-
COc1ccc(N2CCN(c3ncccc3C#N)CC2)cc1	-	-	97	-	-	-
CCCCCCCCN1C(=O)[C@@H](CC(=O)N2CCSCC2)C[C@@]2(C(=O)OC)C1=C[C@H](C1CCCC1)O[C@@H]2C	.	.	.	-	.	.
Cc1ccc(N(CCC#N)C(=O)CSc2ccc3c(c2)OCCO3)cc1	-	-	99	-	-	-
Cc1cccc(C)c1N1CCN(c2n[nH]c(N)n2)CC1	-	-	96	-	-	-
Nc1ccc2nc(-c3cccs3)[nH]c2c1	-	-	99	-	-	-
C=CCNC(=S)N(C)[C@H]1C[C@H]2c3[nH]c4cccc(-c5cccc(F)c5)c4c3CCN2C(=O)[C@H]1[C@H](C)O	.	.	.	-	.	.
COc1cccc(NC(=O)CSCc2cc(=O)n3nc(C4CC4)sc3n2)c1	-	-	99	-	-	-
CCN1c2ccccc2NC2N=C(OC)C(c3ccccc3)C21 (configuration not stated)	-	-	99	.	-	-
O=c1cc2oc3cc(O)c(O)cc3c(-c3ccccc3O)c-2cc1O	.	.	.	.	-	44
COCCN1C(=O)/C(=C/c2ccc(OCc3ccc(C(=O)O)cc3)c(OC)c2)SC1=Nc1ccccc1	-	-	-	-	79.3	-
Cc1ccc(N2C(=O)CS/C2=C(\C(Cl)=C(Cl)Cl)[N+](=O)[O-])cc1	-	-	98	-	-	-
CCOc1ccc(NC(=O)c2cc(-c3ccc(Cl)cc3)nc3ccccc23)cc1	.	.	.	-	.	.
CN(C)c1ccc(C2Nc3ccccc3C(=O)N2CCCN2CCOCC2)cc1 (configuration not stated)	-	-	99	-	-	-
COc1ccc(-n2c(SCC(=O)NNC(=S)Nc3ccc(C)cc3)nnc2-c2ccccc2)cc1	.	.	.	-	.	.
Cc1ccc(C(=O)NCC(c2ccco2)N2CCc3ccccc32)cc1 (configuration not stated)	-	-	77	-	-	.
Cc1ccc(S(=O)(=O)Nc2ccc(N(C)C)cc2)cc1	-	-	99	-	-	-
Cc1cccnc1Nc1nc(-c2ccc(F)cc2)cs1	-	-	-	-	-	-
COc1cc(CCN=Cc2cccc(OC)c2O)c([N+](=O)[O-])cc1OC	.	.	.	-	.	.
COc1ccc(/C=N/N=C2\SC(CC(=O)O)C(=O)N2c2ccccc2)c(OC)c1 (configuration not stated)	-	-	-	-	-	-
COc1cccc(CO[C@H]2C=C[C@@H](c3ccccc3)O[C@@H]2COC(C)=O)c1	.	.	.	-	.	.
CC(COc1ccc([N+](=O)[O-])cc1Cl)CN1CCC(C(O)(c2ccccc2)c2ccccc2)CC1 (configuration not stated)	.	.	.	-	.	.
COC(=O)c1cc2c(c3c4ccccc4n(S(=O)(=O)c4ccc(OC)cc4)c13)C(=O)N(Cc1ccccc1OC)C2	.	.	.	-	.	.
SMILES	JMJD2C inh	MIN6 prolif	ALR H2O2 inh	SMARCA2 act	Granule exo inh	PfM18AAP inh
CC(C)C[C@H]1COc2cccc(F)c2S(=O)(=O)N1Cc1cn(CCC2OCCCO2)nn1	.	.	.	-	.	.
CC(C)(C)N1C(=O)c2ccc(C(=O)Nc3ccc(O)cc3)cc2C1=O	-	-	98	-	-	-
Cc1cc(NC(=O)C2CCCN(S(=O)(=O)c3cnc[nH]3)C2)ccc1Br (configuration not stated)	-	-	93	-	-	-
Cn1c(Cc2cccs2)nnc1SCC(=O)Nc1ccc2c(c1)OCCO2	.	.	.	-	.	.
COC(=O)[C@]12C[C@H](CC(=O)NCC34CC5CC(CC(C5)C3)C4)C(=O)N(Cc3ccc4c(c3)OCO4)C1=C[C@H](C(C)C)O[C@@H]2C1CC1	.	.	.	-	.	.
CCOC(=O)C(=C1Nc2ccccc2N1)n1c(-c2cnccn2)nc2ccccc21	.	.	.	-	-	.
O=C(N/N=C/C(Br)=C/c1ccccc1)NC1CCCCC1	-	-	-	-	-	-
CNS(=O)(=O)/C=C/c1ccccc1CCNC(=O)OC(C)(C)C	.	.	.	-	.	.
O=C(Nc1cccc(-c2cn3ccccc3n2)c1)c1ccccc1	-	-	95	-	-	-
Cc1cccc(NC(=O)Nc2nc3ncccn3c2-c2ccccc2)c1	.	.	.	-	.	.
Cc1cccc(NC(=O)Nc2ccncc2)c1	-	-	84	-	-	-
Nc1nc2c(ncn2[C@@H]2O[C@H](C(=O)N[C@H](Cc3ccccc3)C(=O)NCc3ccccc3)[C@@H](O)[C@H]2O)c(=O)[nH]1	.	.	.	-	.	.
COc1ccc(-c2noc(C3CCCN(S(=O)(=O)c4cccc(Cl)c4C)C3)n2)cc1OC (configuration not stated)	-	-	-	-	-	-
COC(=O)c1ccc(NC(=O)CSCc2ccccc2)cc1	-	-	99	.	-	-
CCc1c(C)sc(NC(=O)c2cc(C)on2)c1C#N	-	-	85	-	-	-
C=CCn1c(C)nnc1SCC(=O)N1c2ccccc2NC(=O)C1(C)C	.	.	.	-	-	.
O=C(O)c1ccccc1C(=O)c1ccc(Cl)cc1	-	-	-	-	-	-
COc1cc(/C=N/NC(=O)CN(Cc2ccco2)S(=O)(=O)c2ccccc2)ccc1O	-	-	100	-	-	-
CCOc1cc(/C=C(\C#N)C(=O)Nc2cccc(C(=O)O)c2)ccc1OCc1ccccc1Cl	-	-	-	-	80.9	-
Cc1cc(C)c(O)c(C(=O)CC2CC(=O)NC(=O)C2)c1	.	.	.	-	.	.
C[C@]12Cc3ccccc3C1CC1=N[C@@H](c3ccccn3)O[C@@]13C[C@@H]2C(=O)N3C1CCN(Cc2ccccc2)CC1 (some centres not stated)	.	.	.	-	.	.
O=S(=O)(c1cccc(-c2csc(-c3ccccc3)n2)c1)N1CCOCC1	-	-	98.2	-	-	-
CCOc1cc(/C=C(\C#N)c2[nH]nc(N)c2C#N)ccc1O	-	-	99	-	-	-
O=C(CS)Nc1ccc2ccccc2c1	-	.	97	-	67	-
